PubChem BioAssay (EPA / NIEHS)
Inconclusive results are not listed. Some structures have more than one record in an assay (separate samples or runs), and their calls can disagree. Active and inactive are the calls of the source. How the source made its calls: active means hit-call score of the fitted dose curve at least 0.9, where 1 is the maximum; inconclusive means response in the unintended direction; inactive means score below 0.9.

Test: CCTE_Shafer_MEA_dev_AB: CCTE's Alamar Blue Assay for Cytotoxicity in the Neural Network Formation Assay, Shafer Lab (AID 2284083);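 further: twelve days of exposure from plating with re-dosing on DIV 5 and 9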
Protocol: CCTE_Shafer_MEA_dev assay is conducted using Axion Biosystems 48 well microelectrode array (MEA) plates and Maestro recording system. Each well of the MEA plate contains a grid of 16 microelectrodes embedded in the culture surface. Electrically active cells, such as neurons, can be cultured over the electrodes, and electrical activity in these cells can be recorded extracellularly. The spontaneous firing of neurons is captured from each electrode on a microsecond timescale providing both temporally and spatially precise data. […] The CCTE_Shafer_MEA_dev assay uses primary cultures of rat cortical neurons. Recordings are made on days post-plating 5, 7, 9 and 12. As these cultures mature over time, neural networks develop functional activity and form cohesive networks in which electrical activity can be highly coordinated. CCTE_Shafer_MEA_dev_AB is 1 of 19 assay components of the CCTE_Shafer_MEA_dev assay. It measures the resazurin reduction using fluorescence.Data from the assay component CCTE_Shafer_MEA_dev_AB was analyzed into 1 assay endpoint. This assay endpoint, CCTE_Shafer_MEA_dev_AB, was analyzed in the positive analysis fitting direction relative to DMSO as the negative control and baseline of activity. Using a type of viability reporter, loss-of-signal activity can be used to understand cell viability.
On the day prior to culture, each well was coated thoroughly with 150 uL of 0.05% polyethyleneimine (PEI, Sigma Cat P3143) in 50 mM HEPES (Sigma Cat H7523) at a pH of 8. The plate was incubated at 37C for one hour. PEI was rinsed out with 500 uL of sterile water three times. Plates were stored at 4C until the day of culture. This culture was plated at a seeding density of 1.5 x 10^5 cells/well on a 48-well MEA plate, prepared as described above. Cells were administered via a 25 uL media/laminin ([…]; Sigma Cat L2020-1MG) drop directly onto the microelectrode array, as adding the cells with the laminin results in better attachment than pre-coating with laminin. After 2 hours, an additional 475 uL of cortical media was added and the cells returned to the incubator. Exposure starts at day 0 of plating and is continued over twelve days of network development until the experiment is terminated. Cells are fed with fresh medium on DIV 5 and 9, following the recordings on those days. The entire volume of media in the well is exchanged and any vehicle or compound treatment is renewed. Complete details are found in OP-NHEERL/ISTD/SBB/TJS/2015-03-r0 (available on request, email shafer.tim@epa.gov). Measurement of the electrical activity is non-invasive, and recordings can be made from the same plate over multiple different days of the culture. In cortical neurons, this allows for the measurement of extracellular action potentials over the period during which networks form in the MEA plate.

SMILES | outcome | AC50
CCCCC(CC)COP(=O)(Oc1ccccc1)Oc1ccccc1 (centres undefined) | inactive | –
O=C(O)C(F)(F)C(F)(F)C(=O)O | inactive | –
CCC1(c2ccccc2)C(=O)N=C(O)NC1=O (centres undefined) | inactive | –
O=P(Oc1ccccc1)(Oc1ccccc1)Oc1ccccc1 | inactive | –
CC(C)(C)c1ccccc1OP(=O)(Oc1ccccc1)Oc1ccccc1 | inactive | 15 µM (active)
CC(O)C(F)(F)C(F)(F)F (centres undefined) | inactive | –
O=S(=O)(c1ccc(O)cc1)c1ccc(O)cc1 | inactive | –
CCOc1ccc(C(C)(C)COCc2cccc(Oc3ccccc3)c2)cc1 | – | 1.98 µM (active)
CCOP(=S)(OCC)SCSCC | inactive | 68.9 µM (active)
CCCCC(CC)COC(=O)c1c(Br)c(Br)c(Br)c(Br)c1C(=O)OCC(CC)CCCC (centres undefined) | – | 0.0248 µM (active)
c1cc2c3c(cccc3c1)CC2 | inactive | –
OCC(F)(F)OC(F)(F)C(F)(F)OC(F)(F)C(F)(F)OC(F)(F)CO | inactive | –
CO/N=C(/C(=O)OC)c1ccccc1COc1ccccc1C | – | 1.15 µM (active)
ClC1=C(Cl)C2(Cl)C3C(Cl)C(Cl)CC3C1(Cl)C2(Cl)Cl (centres undefined) | – | 7.42 µM (active)
C=CC(=O)OCC(F)(F)C(F)F | – | 20.7 µM (active)
O=C(O)C(F)(OC(F)(F)C(F)(F)C(F)(F)F)C(F)(F)F (centres undefined) | inactive | –
OCC(F)(F)OC(F)(F)C(F)(F)OC(F)(F)C(F)(F)OC(F)(F)F | inactive | –
